Data: PubChem BioAssay AID686978 (National Center for Advancing Translational Sciences (NCATS), 2013)
Among all 420,000 compounds or so, about 64,000 (15%) were called active. Roughly 27% stayed inconclusive and do not appear here. Calls follow the shape of the dose curve; as a rule, active = well fitted inhibition curve with a large enough effect; inconclusive = small, poorly fitted or top-dose-only effect; inactive = flat fitted curve, though single readings scatter. The list is a sample of the results. Entries that show only a call come without a potency. Peptide text beside a SMILES is read from it.

Test: qHTS for Inhibitors of human tyrosyl-DNA phosphodiesterase 1 (TDP1): qHTS in cells in absence of CPT; also: nearly all actives have a fitted effect of over 55% in size
Details: DT40 Tdp1-/- hTDP1 cells, no CPT, ATP luminescence, 48 h; activity change, negative = growth inhibition: at 46.2 µM (top of the series)
Procedure, shortened: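 A cellular qHTS used chicken DT40 cells lacking endogenous Tdp1 but carrying stably transfected human TDP1. Compounds were applied without camptothecin, and cell growth kinetics were judged by ATP-dependent luminescence after ≥48 hr.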
Potency is read from the fitted curve at half-maximal effect.

| SMILES | Potency |
| --- | --- |
| COc1cc(/C=N\NC(=O)c2nonc2N)c(OC)cc1Br | 29.1 µM (active) |
| CC(=O)Nc1ccc(S(=O)(=O)Nc2cccc(NC(=O)C(C)(C)C)c2)cc1 | inactive |
| Cn1nnnc1SCC(=O)Nc1cccc(S(=O)(=O)N2CCCCC2)c1 | inactive |
| CCN(C(=O)C1CCCN(c2nc(-c3ccc(OC)cc3)no2)C1)c1ccc(OC)cc1 (configuration not stated) | 20.6 µM (active) |
| COc1ccc(-c2cc(=O)c3c(O)cc(O[C@@H]4O[C@H](CO[C@@H]5O[C@@H](C)[C@H](O)[C@@H](O)[C@H]5O)[C@@H](O)[C@H](O)[C@H]4O)cc3o2)cc1O | inactive |
| O=C(/C=C/c1ccccc1[N+](=O)[O-])OC1CCCCC1=O (configuration not stated) | inactive |
| CCCS(=O)(=O)Nc1ccc(-c2cn3c(n2)SCC3)cc1 | inactive |
| COC(=O)c1ccc(NC(=O)c2cc(Cl)ccc2OC)cc1 | inactive |
| Cc1ccc(C2Nc3ccccc3C(=O)N2CCN2CCNC2=O)cc1 (configuration not stated) | inactive |
| CCc1cc(=O)oc2cc(C)cc(OCC(=O)N3CCC[C@@H]3C(=O)O)c12 | inactive |
| COc1ccccc1OC(C)C(=O)Nc1ccc(S(=O)(=O)Nc2nccs2)cc1 (configuration not stated) | inactive |
| COc1ccc(N2C(=O)C3CCCN3C2c2cccc(OC)c2)cc1 (configuration not stated) | inactive |
| CC(C)(C)n1nnnc1C(c1ccccc1F)N1CCN(C(=O)c2ccco2)CC1 (configuration not stated) | inactive |
| COc1ccc(CN(CC(=O)NC2CCCC2)C(=O)CCC(=O)Nc2cc(C)on2)cc1 | inactive |
| COc1ccccc1CCC(=O)NNC(=O)c1ccncc1 | inactive |
| COC(=O)[C@H](C(C)C)n1c(C)c(C(C)=O)c(C(C)=O)c1C | inactive |
| CC(NC(=O)COc1ccccc1)C(=O)NC1=NCCS1 (configuration not stated) | inactive |
| CC(=O)N(c1ccc2oc(=O)sc2c1)S(=O)(=O)c1ccc(C)cc1 | 16.4 µM (active) |
| Cc1ccc(OCC(=O)Nc2ccc(S(=O)(=O)Nc3ccccn3)cc2)cc1 | inactive |
| Cc1nc(Cl)c2oc3ccccc3c2n1 | inactive |
| CS(=O)(=O)c1ccc(-c2nnc(NC(=O)c3ccc4c(c3)OCCO4)o2)cc1 | inactive |
| Cc1ccc(S(=O)(=O)CCC(=O)Nc2nnc(CC(C)C)s2)cc1 | 16.4 µM (active) |
| CCC(C)C(=O)Nc1cc([N+](=O)[O-])ccc1Cl (configuration not stated) | inactive |
| CCCNC(=O)C[C@@H]1CC[C@@H]2[C@H](COC[C@H](O)CN2C(=O)c2cc(Cl)cc(Cl)c2)O1 | inactive |
| Cc1cccc(CCNC(=O)c2ccc3c(c2)nc2n3CCC(C)C2)c1 (configuration not stated) | 18.4 µM (active) |
| CCCCN1C(=O)C(=O)N(CC(=O)Nc2cccc(C(C)=O)c2)C1=O | inactive |

| SMILES | Potency |
| --- | --- |
| O=C(Nc1c(Cl)cccc1Cl)C1CCC1 | inactive |
| O=C(c1ccc[nH]c1=S)N1CCN(S(=O)(=O)c2ccc(Br)cc2Cl)CC1 | inactive |
| O=C(CNS(=O)(=O)c1ccccc1)NCC(=O)OCc1ccccc1F | inactive |
| Cc1ccc(NC(=O)CSc2sc3c(O)cc(=O)[nH]c3c2C#N)cc1C | inactive |
| O=[N+]([O-])c1ccc(CN2CC(N3CCC(c4ccccc4)CC3)CS2(=O)=O)cc1 (configuration not stated) | 23.1 µM (active) |
| CC1(C(=O)Nc2ccccc2Br)CCN1C(=O)CC1CC1 (configuration not stated) | inactive |
| O=C(O)c1ccc(/C=N/NC(=O)c2ccc(Br)cc2)cc1 | inactive |
| CC(=O)N/C(=C/c1ccc(OC(F)F)cc1)C(=O)O | inactive |
| O=C(CC1Sc2ccccc2NC1=O)NNc1ccc(Cl)c(Cl)c1 (configuration not stated) | 11.6 µM (active) |
| O=C(/C=C/c1ccco1)Nc1cccc(-c2nc3ccccc3[nH]2)c1 | 23.1 µM (active) |
| Cc1ccc(S(=O)(=O)N2CCC(C(=O)OCC(=O)N3CC(=O)Nc4ccccc43)CC2)cc1 | inactive |
| C=CCOc1ccc(C2/C(=C(\O)c3c(C)[nH]c(C(=O)OC)c3C)C(=O)C(=O)N2CCN(C)C)cc1 (configuration not stated) | inactive |
| Cn1nccc1C(=O)NCC1CCC2(CCN(Cc3c(O)ccc4ccccc34)CC2)O1 (configuration not stated) | inactive |
| CC(=O)NC(C(=O)NCC(N)=O)C(C)C (configuration not stated) (HELM PEPTIDE1{[ac].[CC(C)C(N[*:1])C(=O)[*:2]].G.[am]}$$$$V2.0) | inactive |
| CSc1ccc(CN2CCC2(C)C(=O)NCc2ccccc2Br)cc1 (configuration not stated) | 23.1 µM (active) |
| CCCCN1CC(C)(C)[C@H](CC(=O)Nc2ccc(Br)cc2)C1=O | 16.4 µM (active) |
| CCCCCCn1c(CN2CCCCC2)nc2c1c(=O)n(C)c(=O)n2C | 20.6 µM (active) |
| NS(=O)(=O)c1ccc(CCNC(=O)CN2C(=O)c3ccccc3S2(=O)=O)cc1 | inactive |
| COc1cc(CCC(=O)N2CCN(c3ccccc3Cl)CC2)cc(OC)c1OC | 11.6 µM (active) |
| COc1ccc(CCNC(=O)COC(=O)c2ccc[nH]c2=O)cc1 | inactive |
| CCOc1ccc(S(=O)(=O)N/N=C(\C)c2ccc(Cl)c(Cl)c2Cl)cc1 | inactive |
| O=C(CSc1ncn[nH]1)Nc1nsc(-c2ccccc2)n1 | inactive |
| CN1CCN(C(=O)CCc2nc(-c3ccc(Cl)cc3)no2)CC1 | inactive |
| COc1cccc(CN2CCC3(CC2)c2ccccc2[C@@H](NC(=O)c2ccccc2OC)[C@@H]3O)c1 | 16.4 µM (active) |
| COc1ccccc1OCCC(=O)OCC(=O)NCc1ccccc1 | inactive |
| O=C(CSc1nnc(Nc2ccccc2)s1)Nc1cccnc1Cl | inactive |

| SMILES | Potency |
| --- | --- |
| O=C(CCc1ccccc1)Nc1nn[nH]n1 | inactive |
| C#CCOCCOCCOCCNc1nc(N2CCN(C(=O)C([C@@H](C)CC)n3cc(C(N)COC(=O)C(F)(F)F)nn3)CC2)nc(N2CCN(C(=O)[C@H](Cc3ccc(O)cc3)n3cc(C(N)[C@H](C)CC)nn3)CC2)n1 (some centres not stated) | inactive |
| Cc1ccc(C)c(C(=O)N2CCC(n3nccc3NC(=O)C3CC3)CC2)c1 | inactive |
| O=C(Cc1ccc([N+](=O)[O-])cc1)NCCc1ccc2c(c1)OCO2 | inactive |
| OCC1(CCOc2ccccc2)CCN(Cc2cn[nH]c2-c2ccccc2)CC1 | inactive |
| Cc1cc(Cl)ccc1N1C(=O)CC(SCCC(=O)O)C1=O (configuration not stated) | inactive |
| Cc1noc(NS(=O)(=O)c2ccc(N/C=C/C(=O)c3ccccc3)cc2)c1C | inactive |
| COc1ccc(N=C2C=CC(=O)O2)cc1 | 4.61 µM (active) |
| O=C(c1cc(=O)c2ccccc2o1)N1CCN(c2ccccc2)CC1 | inactive |
| CCOC(=O)CC(=O)CSc1nc(-c2ccccc2)cc(-c2ccc(Cl)cc2)c1C#N | inactive |
| NC(CSC12CC3CC(CC(C3)C1)C2)C(=O)O (configuration not stated) | inactive |
| O=C(CCN1C(=O)c2ccncc2C1=O)Nc1cc(F)ccc1F | inactive |
| COc1ccc(-c2nnco2)cc1OC | inactive |
| Cc1cc(C)c(C#N)c(SCc2ccccc2C(=O)O)n1 | inactive |
| CCC1CCCCN1C(=O)CSc1nc2c(c(=O)n(C)c(=O)n2C)n1C (configuration not stated) | inactive |
| OCC1(CCc2ccccc2)CCN(Cc2ccc3nsnc3c2)CC1 | inactive |
| Nc1nc(SCC(=O)NCCN2CCOCC2)nc2sc3c(c12)CCC3 | inactive |
| CC(OC(=O)c1cccnc1Cl)C(=O)NC1CCCCC1 (configuration not stated) | inactive |
| CCOC(=O)COc1ccc(Cl)cc1C1NC(=O)NC(C)=C1C(C)=O (configuration not stated) | inactive |
| COc1cc(CCN=Cc2ccccc2O)c([N+](=O)[O-])cc1OC | inactive |
| CCCCNC(=O)C(C)N(CCN(C)C)C(=O)CCCCCN1C(=O)NC(c2ccc(Cl)cc2)C(C(=O)OCc2ccccc2)=C1C (configuration not stated) | 16.4 µM (active) |
| COc1ccc(CNC(=O)CC2Oc3ccc(C)cc3NC2=O)cc1 (configuration not stated) | inactive |
| CC1CC(=O)Nc2ccccc2N1S(=O)(=O)c1cccs1 (configuration not stated) | inactive |
| COC(=O)c1ccc(C2CC(=O)Nc3cc(OC)c(OC)cc32)cc1 (configuration not stated) | inactive |
| CN(Cc1ccccc1Cl)C(=O)C1CCC(=O)N(CCc2cccc(F)c2)C1 (configuration not stated) | inactive |
| O=C(Nc1nccs1)c1cc(S(=O)(=O)N2CCOCC2)c(Cl)cc1Cl | inactive |

| SMILES | Potency |
| --- | --- |
| C1=C(N2CCOCC2)/C(=C/c2nc3ccccc3[nH]2)CC1 | 23.1 µM (active) |
| COc1cccc(NC(=O)CN2C(=O)c3ccccc3Sc3ncccc32)c1 | 18.4 µM (active) |
| Cn1c(N)c(C(=O)COC(=O)c2ccccc2NCc2ccco2)c(=O)n(C)c1=O | inactive |
| COc1ccc(CNC(=O)CCCn2nc(C)c([N+](=O)[O-])c2C)cc1 | inactive |
| Cc1[nH]c(C)c(S(=O)(=O)N2CCN(c3cccc(C(F)(F)F)c3)CC2)c1C(=O)N1CCCCC1 | 10.3 µM (active) |
| O=C(N/N=C/c1cccnc1)c1ccc(NC(=O)c2ccc(F)cc2)cc1 | inactive |
| Cc1cccc(C(=O)OCC(=O)NC(C)C2CC3CCC2C3)c1O (configuration not stated) | 16.4 µM (active) |
| COc1ccc(NC(=O)CNC(=O)Cn2ccc3ccccc3c2=O)c(OC)c1 | inactive |
| COc1ccc(CNC(=O)c2cc3c(=O)[nH]c4ccccc4c3s2)cc1 | inactive |
| O=C(CCC(=O)Nc1ccccc1)N/N=C/c1ccccc1F | inactive |
| C[C@H](CO)N1C[C@H](C)[C@@H](CN(C)S(=O)(=O)c2ccc(F)cc2)Oc2ccc(NC(=O)CCC(F)(F)F)cc2C1=O | inactive |
| Nc1nonc1-c1nc2ccccc2n1CCC(=O)O | inactive |
| Cc1ccc(CN2CCCOCCS2(=O)=O)cc1 | inactive |
| CN1CCN(CCNC(=O)Nc2ccc([N+](=O)[O-])cc2)CC1 | inactive |
| CCSc1nc2sc3c(c2c(=O)n1-c1ccc(C)cc1)CCN(C)C3 | 7.31 µM (active) |
| Cc1cc(OC(=O)c2ccccc2)c([N+](=O)[O-])c(=O)[nH]1 | inactive |
| CCCC(=O)Nc1cc2nn(-c3ccccc3)nc2cc1C | inactive |
| N=c1ccn(CC(=O)NC(N)=O)c2ccccc12 | inactive |
| CN1CCCC(OC(=O)COc2ccc(Br)cc2)C1 (configuration not stated) | inactive |
| COc1cccc(CNC(=O)c2ccc3c(c2)sc2nc(-c4cccc(OC)c4)cn23)c1 | 4.11 µM (active) |
| C=CCOc1ccccc1/C=N/NC(=O)Cc1ccccc1 | inactive |
| Cc1ccc(-c2cc(=O)c3ccc(Cl)cc3[nH]2)cc1 | inactive |
| CN(C)CCCn1c(SCCN2C(=O)c3ccccc3C2=O)nc2ccccc2c1=O | inactive |
| CC(NC(=O)C(=O)N/N=C/c1ccc(Cl)cc1)c1ccccc1 (configuration not stated) | inactive |
